The source of these data is ChEMBL document CHEMBL3988442, “University of Dundee, Small-Polar-MMV Screening Library” (2021).

Molecules are shown by their SMILES. The whole screen tested about 48,000 compounds, of which about 13,000 (27%) showed an effect of 50% or more. This is one part of the list.

In this assay the test system is Wolbachia pipientis. Put plainly: Anti-Wolbachia Cell-Based Screen. More on the design: scale not given: in the data most compounds retested in dose-response had high values. The format is functional. Particulars: 5 µM.
For `NCC1CN(Cc2cn(CCC(N)=O)c3ccccc23)CCO1` (stereo not drawn), the “Percent Effect” value was -15.16%.
For the molecule `Nc1ccc(-c2ccc(F)cc2Cl)cn1`, the “Percent Effect” value is reported as -14.84%.
Regarding `CS(=O)(=O)N1CCCC12CCN(Cc1ccoc1)CC2`, the “Percent Effect” value was found to be 99.65%.
In the case of `COc1ccc(C2(NC(=O)CCn3cncn3)CCCCC2)cc1`, the “Percent Effect” value is given as -6.832%.
On to `CCN1CCCCC1C(=O)N1CCc2onc(-c3ccc(Cl)cc3)c2C1` (stereo not drawn), for which the “Percent Effect” value is 6.805%.
For `Cn1ccnc1C(=O)N1CCC2(CCN2Cc2ccc(F)cc2)C1.O=C(O)C(F)(F)F` (stereo not drawn), the “Percent Effect” value turned out to be 107.3%.
Turning to `COc1ccc(CC(C)(O)CNC(=O)Cc2cccs2)cc1` (stereo not drawn), the “Percent Effect” value is on record as 5.181%.
Turning to `CCOCCNC(=O)c1cc(COc2cncc(Cl)c2)on1`, the “Percent Effect” value is on record as -4.955%.
Consider `Cn1cc(CCC(=O)NS(=O)(=O)N2CCCc3ccccc32)cn1`, for which the “Percent Effect” value is -16.6%.
`CCCc1nc(C(C)(C)NC(=O)C2CC(=O)N(CC3CC3)C2)no1` (stereo not drawn): the “Percent Effect” value was -6.715%.
For `CC(C#N)CSc1ccccc1NCC(=O)NCc1cccs1` (stereo not drawn), the “Percent Effect” value was found to be -12.24%.
Regarding `CC(C)(CNC(=O)NCCc1ccn(-c2ccccc2)n1)C(N)=O`, the “Percent Effect” value is 145.8%.
The same measure for `Cc1c(Cl)cccc1NC(=O)c1nc[nH]n1`: 83.83%; for `c1cnc(N2CCC(C3CCN(CCCn4cccn4)C3)CC2)nc1` (stereo not drawn): 5.409%.
For `CCN(CC)S(=O)(=O)N1CCCC(c2nccn2Cc2cccnc2)C1` (stereo not drawn), the “Percent Effect” value is listed as -1.362%.
As to `COc1cccc(Nc2nc(C3CCNCC3)c3sc(C)c(C)n23)c1.Cl`, the “Percent Effect” value is listed as 130.3%.
Under `CC(C(=O)O)N1CCc2onc(-c3ccc4c(c3)OCO4)c2C1` (stereo not drawn) stands -4.68%; under `CCc1ccccc1CN1CC[C@@H](NC(=O)c2cccnc2)[C@H](O)C1`, -11.05%; under `COCCN1CCC(c2nc3ccccc3[nH]2)CC1`, 5.31%.
For the molecule `CN(CC1CCN(CCO)CC1)CC(O)c1ccc(F)c(F)c1` (stereo not drawn), the “Percent Effect” value is listed as 6.752%.
Under `CSCC1CCN(C(=O)c2ccccc2NCc2cccnc2)C1` (stereo not drawn) stands 46.56%; under `COCc1ncn(Cc2nc(-c3ccco3)oc2C)n1`, -24.79%.
For the molecule `CC(C)c1ncc2c(n1)CN(Cc1cccc3c1OCCO3)CC2`, the “Percent Effect” value was 21.53%.
`COc1nc2c(cc1C(=O)N(C)Cc1n[nH]c3c1CCCC3)CCC2`: the “Percent Effect” value was -1.669%.
As for `CCOC(=O)[C@H]1[C@@H](O)C(=O)N(C)C12CCN(S(=O)(=O)CC)CC2`, the “Percent Effect” value worked out at 107.6%.
In the case of `Cc1n[nH]c(C)c1C1COCCN1C(=O)Cc1cccc(F)c1` (stereo not drawn), the “Percent Effect” value is -5.544%.
In the case of `c1ccc(CCCC2CN(Cc3ncc[nH]3)CCO2)cc1` (stereo not drawn), the “Percent Effect” value is given as 98.97%.
`Cc1noc2nc(C3CCN(CC4CCCCC4)CC3)cc(C(F)F)c12.Cl`: the “Percent Effect” value was determined as 130.1%.
With `COc1ccnc(NCC2CN(C3CC3)CCO2)n1` (stereo not drawn), the “Percent Effect” value is listed as 0.4171%.
Take `CN(C)c1nc2c(c(NCc3cc(O)ncn3)n1)CCCC2`: the “Percent Effect” value is 14.14%.
Regarding `N#Cc1ccsc1C(=O)N1CCCCC1Cn1cccn1` (stereo not drawn), the “Percent Effect” value is listed as -3.499%.
For `CCN1CCN(S(=O)(=O)N2CCc3ccccc3C2)[C@H]2CS(=O)(=O)C[C@H]21`, the “Percent Effect” value is -15.22%.
Under `O=C(CCC1CCN(Cc2ncc[nH]2)CC1)Nc1ccccc1Cl` stands 0.1939%; under `N#Cc1ccccc1CN1C[C@H]2CC[C@@H]1CN(C(=O)c1cccnc1)C2`, -5.944%.
For the molecule `Cc1nn(C)c(Cl)c1C1CCCN1C(=O)c1ccc(C(N)=O)cn1` (stereo not drawn), the “Percent Effect” value is reported as 118.3%.
Under `COc1ccc(S(=O)(=O)N2C[C@@H]3CN(C)CCO[C@@H]3C2)cc1` stands 104.2%.
The same measure for `Cc1ccc2c(n1)N(CCn1cccn1)CCN(S(C)(=O)=O)C2.O=C(O)C(F)(F)F`: 91.26%; for `CCOc1ccc(CC(=O)N(CCC(=O)OC)CC2CCCO2)cc1` (stereo not drawn): 5.007%; for `Cc1ncsc1CN(C)C(=O)C(CC(C)C)N1CCCCC1=O` (stereo not drawn): 12.62%.
For the molecule `CC(C)(CNc1cc(F)ccc1F)S(C)(=O)=O`, the “Percent Effect” value is given as -17.31%.
`CCc1ncc(C(=O)NC(C)(C)CC)s1`: the “Percent Effect” value was -4.681%.
As for `CN(C)C(=O)c1ccc(N2CCC3(CCC(=O)N(CCO)C3)CC2)nc1`, the “Percent Effect” value is -10.7%.
On to `N#Cc1ccccc1C(=O)Nc1cccc(CN2CCC(CO)CC2)c1`, for which the “Percent Effect” value was 103.3%.
With `CCc1nc(CN2CCCN(C(=O)C(C)n3ccnc3)CC2)cs1` (stereo not drawn), the “Percent Effect” value is given as 0.184%.
`Cc1cccc(CN2CCN(C(=O)c3cc(Cl)c[nH]c3=O)CC2)c1`: the “Percent Effect” value is -10.72%.
Take `CN(Cc1ccncc1)C1CC2(CCN(C(=O)c3ccnnc3)CC2)C1`: the “Percent Effect” value is on record as 2.338%.
With `COc1ccc(-c2noc(C(CC(C)C)N3CCCCC3=O)n2)cn1` (stereo not drawn), the “Percent Effect” value is reported as 9.971%.
Under `COCc1ccccc1C(=O)NCC(c1c(F)cccc1F)N(C)C` (stereo not drawn) stands -0.8203%; under `O=C(c1cc(-n2cccn2)ccn1)N1CCOc2ccc(F)cc21`, 11.86%.
Turning to `Cc1nnc2n1CCN(C(=O)CN(C)Cc1ccccc1)C2`, the “Percent Effect” value is listed as 125%.
As to `N#CCCN(c1ccc(F)cc1)S(=O)(=O)CC1CCCCO1` (stereo not drawn), the “Percent Effect” value is recorded as -8.338%.
Take `CN(CC(N)=O)CC(=O)N(C1=CCCCC1)C1CC1`: the “Percent Effect” value is -2.779%.
Take `COCCN(C)c1cnn(C)c(=O)c1Br`: the “Percent Effect” value is 101.6%.
